According to PubChem BioAssay (NCI):
Where “and” joins values, the source holds several entries; their conditions need not be identical. Identical values can stand only once. Compounds without any hit were thinned out: in the full panel of roughly 83,000, 20% have a hit.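 Compound tested at a single concentration for 48 hours in 96-well plates; a percent growth value below 10 was scored as active.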 Calls of active or inactive are those of the source.

Tests used:
Assay in all cases: NCI-60 one-dose screen, 48 h (100 = growth as untreated, 0 = no growth, -100 = all killed)
Settings in all cases: 10 µM unless noted
[1] = test system: SR leukemia
[2] = test system: RPMI-8226 leukemia
[3] = test system: OVCAR-8 ovarian
[4] = test system: OVCAR-5 ovarian
[5] = test system: OVCAR-4 ovarian
[6] = test system: SK-OV-3 ovarian
[7] = test system: IGROV1 ovarian
[8] = test system: OVCAR-3 ovarian
[9] = test system: HS 578T breast
[10] = test system: NCI/ADR-RES ovarian

Measured: growth

CN1CCN(CCNC(=O)c2cccc(CN3c4cccc5c4C(=Cc4cccnc43)N(C)C5=O)c2)CC1
inactive: [1] 33.5% | [3] 40.8% | [4] 42% | [5] 37.4% | [6] 18.2% | [7] 18.6% | [8] 34.3% | [10] 80.9%
active: [2] 2.26% | [9] -6.06%

Cc1ccc(-c2nc(C#N)c(S(=O)(=O)N(C)C)o2)cc1
inactive: [2] 84.3% | [3] 80.3% | [4] 97.7% | [5] 108% | [6] 102% | [7] 80.5% | [8] 77% | [9] 105% | [10] 105%
active: [1] -10.1%

N#Cc1c(-c2cccc(F)c2)cc(-c2cccnc2)[nH]c1=O
inactive: [1] 91.3% | [2] 98.8% | [3] 100% | [4] 98.9% | [5] 113% | [6] 99.6% | [7] 110% | [8] 108% | [9] 104% | [10] 105%

O=C(Nc1ccc(F)cc1)c1cc2cc(Nc3nc(-c4ccccc4)nc4ccccc34)ccc2oc1=O
inactive: [1] 86.6% | [2] 97.9% | [3] 100% | [4] 106% | [5] 111% | [6] 98.2% | [7] 101% | [8] 105% | [9] 103% | [10] 95.5%

Cc1oc2c(Cc3ccc(NC(=O)c4ccc(Cl)cc4)cc3)ncnc2c1C(=O)NO
inactive: [1] 71.2% | [2] 92.4% | [3] 98.5% | [4] 103% | [5] 109% | [6] 94.1% | [7] 103% | [8] 95.8% | [9] 113% | [10] 98.2%

C=C1C(=O)O[C@H]2[C@H]1CC/C(COC(=O)NCCCCNC(=O)OC/C1=C/CC[C@@]3(C)O[C@H]3[C@H]3OC(=O)C(=C)[C@@H]3CC1)=C\CC[C@@]1(C)O[C@@H]21
inactive: [3] 12.5% | [5] 31.1% | [6] 94.2% | [7] 48.9% | [9] 70.5% | [10] 99.5%
active: [1] -1.79% | [2] -28.3% | [4] 4.4% | [8] -8.75%

COc1ccc(/C=C2\COc3ccc(O)c(O)c3C2=O)c(OC)c1OC
inactive: [4] 36.2% | [5] 27.8% | [6] 67% | [7] 16.9% | [9] 27.9% | [10] 27%
active: [1] 9.47% | [2] -23.6% | [3] 8.41% | [8] 9.03%

CCOC(=O)c1c(-c2ccc(OC)cc2)c(C#N)c2c(C#N)c(N)nn2c1N
inactive: [2] 13.8% | [3] 43.9% | [4] 70.1% | [5] 68.1% | [6] 45.8% | [7] 24.6% | [9] 27.7% | [10] 17.8%
active: [1] 0.886% | [8] 5.29%

COc1ccccc1/C=C1\COc2ccc(O)c(O)c2C1=O
inactive: [4] 28.3% | [5] 28.1% | [6] 60.3% | [9] 10.4%
active: [1] 8.02% | [2] -19.3% | [3] 9.04% | [7] 6.74% | [8] -11.8% | [10] 3.53%

O=C1c2cc3c(cc2-c2c1c1ccc(Cl)cc1c(=O)n2CCCn1ccnc1)OCO3
active: [1] -19.4% | [2] -23.6% | [4] 3.22% | [6] 8.75% | [8] -5.45% | [10] -26.4%
inactive: [3] 11.4% | [5] 13.7% | [7] 28.3% | [9] 46.3%

c1cc(NCCCCN2CCOCC2)c2ccc3c(ccc4c(NCCN5CCOCC5)ccnc43)c2n1
inactive: [2] 98.2% | [3] 79.2% | [4] 111% | [5] 91.5% | [6] 101% | [7] 65.6% | [8] 105% | [9] 88.6% | [10] 88.1%
active: [1] -7.92%

COc1ccc(/C=N\Nc2nc(SCC(C)C)nc(-c3ccc(OC)cc3)c2C#N)cc1
inactive: [1] 50.3% | [2] 54.6% | [3] 39.2% | [4] 55.5% | [10] 42.2%
active: [5] -60.3% | [6] -16.6% | [7] -16.3% | [8] 9.64% | [9] 8.52%

CN1C(=O)N(C)C2(c3ccccc3)N(CC(=O)Nc3ccccc3O)C(=O)NC12c1ccccc1 (stereo not given)
inactive: [1] 112% | [2] 106% | [3] 102% | [4] 104% | [5] 99.3% | [6] 100% | [7] 101% | [8] 103% | [9] 105% | [10] 99.8%

O=c1ccc2nc(-c3ccccn3)nn(-c3ccccc3)c-2c1
inactive: [2] 50.3% | [3] 87.1% | [4] 109% | [5] 81.8% | [6] 84.9% | [7] 87.9% | [9] 93.9% | [10] 98%
active: [1] 5.21% | [8] -21.9%

CC[C@H](C)[C@H](NC(=O)[C@H](CCCCN)NC(=O)[C@H](CCCCN)NC(=O)[C@@H](NC(=O)[C@@H](NC(=O)[C@@H](N)Cc1cnc[nH]1)[C@@H](C)CC)[C@@H](C)CC)C(=O)N[C@@H](CCCNC(=N)N)C(=O)N[C@H](C(=O)N[C@@H](Cc1c[nH]c2ccccc12)C(=O)N[C@@H](Cc1ccc(O)cc1)C(=O)N[C@@H](CCCNC(=N)N)C(=O)N[C@@H](CCCCN)C(=O)N[C@@H](C)C(=O)N[C@@H](Cc1c[nH]c2ccccc12)C(=O)N[C@@H](Cc1cnc[nH]1)C(=O)N[C@H](C(=O)N[C@@H](CC(C)C)C(=O)NCC(=O)N[C@@H](CCCCN)C(=O)N[C@H](C(N)=O)C(C)C)C(C)C)[C@@H](C)O
inactive: [1] 71.9% | [2] 56.1% | [3] 33.7% | [4] 48.4% | [5] 77.9% | [6] 35% | [7] 39.2% | [8] 44.9% | [9] 11.6% | [10] 34.8%

O=C(/C=C\c1ccc(Cl)c(Cl)c1)c1ccccc1
-27.3% (active) and 89.4% (inactive): [2]
inactive: [1] 13.1% and 106% | [3] 79.2% and 98.9% | [4] 93.7% and 106% | [5] 88.3% | [6] 101% and 96.4% | [7] 92.7% and 82.4% | [8] 93.6% and 98% | [9] 111% | [10] 99.1% and 105%

CCN1C(=O)N(c2ccccc2)C2NC(=S)N(/N=C/C=C/c3ccccc3)C21 (stereo not given)
active: [1] 7.28% | [2] -20.1% | [3] 5.29% | [8] 8.14% | [10] 2.91%
inactive: [4] 59.7% | [5] 34.3% | [6] 24% | [7] 20.8% | [9] 16.1%

C/C=C(/C)C(=O)O[C@@H]1CC(C)(C)CC2C34OC(=O)[C@@]21CC[C@@]3(C)[C@]1(C)CCC2C(C)(C)C(=O)CC[C@]2(C)C1C[C@@H]4Cl (stereo not given in full)
inactive: [1] 108% | [2] 91% | [3] 96% | [4] 95.9% | [5] 96.2% | [6] 99.7% | [7] 96.8% | [8] 115% | [9] 99.8% | [10] 106%

COC(=O)N/N=C/c1c[n+]([O-])c2ccccc2[n+]1[O-]
inactive: [1] 93.4% | [2] 94.3% | [3] 90.8% | [4] 108% | [5] 103% | [6] 29.9% | [7] 102% | [8] 111% | [9] 126% | [10] 102%

Nc1ccc(/C=N/Nc2ccnc3c(N)cccc23)c2cccnc12
inactive: [4] 13.9% | [6] 97.2% | [7] 88.4%
active: [1] -28.2% | [2] -30.3% | [3] -30% | [5] -51.4% | [8] -85.5% | [9] -17% | [10] 9.25%

COc1ccc(S(=O)(=O)Nc2cc(Sc3cccc4cccnc34)c(O)c3ccccc23)cc1
inactive: [4] 42.3% | [6] 50.7% | [9] 47.2% | [10] 11.1%
active: [1] 8.57% | [2] 5.31% | [3] 9.48% | [5] -99.4% | [7] 5.99% | [8] -81.8%

COC(=O)c1c2c(c(C)[n+]([O-])c1C)C(=O)C(NCCN1CCOCC1)=CC2=O
inactive: [1] 66.9% | [2] 91.9% | [3] 61.7% | [4] 89.1% | [5] 35.4% | [6] 103% | [7] 63.4% | [9] 101% | [10] 91.7%
active: [8] 5.12%

Cn1cc(-c2csc(-c3c[nH]c4ccc(F)cc34)n2)c2cnccc21
inactive: [5] 10.9% | [6] 103% | [10] 11.5%
active: [1] -36% | [2] -35.5% | [3] -1.04% | [4] -12.5% | [7] -37.1% | [8] -73.2% | [9] -38.1%

Cn1c(=O)c2c(nc(Nc3cc(=O)[nH]c(=O)[nH]3)n2Cc2ccccc2)n(C)c1=O
inactive: [1] 90.7% | [2] 87.9% | [4] 96.9% | [5] 52.4% | [6] 24.6% | [7] 89.4% | [10] 99.7%
active: [3] 7.39% | [8] 0.369% | [9] -16.6%

COc1ccc(C(=O)N/N=C/c2ccc(O)cc2O)cc1Nc1ccnc(C(F)(F)F)c1
inactive: [1] 35.3% | [2] 41.7% | [3] 23.1% | [4] 46.3% | [5] 31.7% | [6] 19.7% | [7] 26.8% | [8] 78.5% | [9] 55.4% | [10] 64%

C=C1CCC2C3(C)COC(c4ccc(NC(C)=O)cc4)OC3CCC2(C)C1C/C=C1/C(=O)OCC1O (stereo not given)
active: [2] 6.14%
inactive: [1] 25.2% | [3] 44.7% | [4] 74.9% | [5] 23.7% | [6] 79.6% | [7] 84.4% | [8] 76.2% | [9] 54% | [10] 36.1%

Cc1ccc(-c2nc(SCC(=O)c3ccc(C#N)cc3)[nH]c(=O)c2C#N)cc1
inactive: [2] 123% | [3] 96.3% | [4] 94.8% | [5] 94.5% | [6] 82.4% | [7] 99.9% | [8] 97.9% | [9] 113% | [10] 101%
active: [1] -40.6%
